FECH block: inhibitors of human ferrochelatase. purified FECH, Ni-mesoporphyrin absorbance 550 nm. P22830. actives 3.3% (n = 20,000). calls only at 10 µM (by protocol);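 active means enzyme reaction rate more than 3 SD below the solvent-only control wells on the same plate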;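 further: lower slope than DMSO wells means FECH inhibition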
Target sequence (P22830 whole entry, looked up): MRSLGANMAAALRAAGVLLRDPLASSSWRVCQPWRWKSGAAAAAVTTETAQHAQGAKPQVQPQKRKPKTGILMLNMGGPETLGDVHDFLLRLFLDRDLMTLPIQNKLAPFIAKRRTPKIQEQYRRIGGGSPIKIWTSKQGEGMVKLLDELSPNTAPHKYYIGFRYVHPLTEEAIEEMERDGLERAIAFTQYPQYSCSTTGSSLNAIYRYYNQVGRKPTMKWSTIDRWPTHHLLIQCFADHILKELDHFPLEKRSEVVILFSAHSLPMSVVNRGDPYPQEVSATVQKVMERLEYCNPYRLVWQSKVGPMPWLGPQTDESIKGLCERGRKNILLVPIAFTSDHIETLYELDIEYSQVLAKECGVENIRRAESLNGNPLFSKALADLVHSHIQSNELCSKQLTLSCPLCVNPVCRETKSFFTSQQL
* marks the source's active call; other numbers are inactive results; i = inactive; + = active, no number. The full list was thinned out, with hits kept by preference.

SMILES	FECH block
Cc1cnc(CN(C)CC(=O)Nc2cccc(F)c2C)[nH]1	+
COC(=O)C(NC(=O)c1cc(=O)[nH]c2ccccc12)c1cccc(C)c1 (centres undefined)	i
CCCC(=O)Nc1cccc(OCc2cc(=O)n3cc(Cl)ccc3n2)c1	i
Cc1ccc(N2C(=O)N(Cc3cc(=O)n4ccccc4n3)c3ccccc3S2(=O)=O)cc1	i
COc1cc(Cl)cc2c1OC=CC(C(=O)Nc1ccc(S(N)(=O)=O)cc1)=C2	+
COc1ccc(OC)c(NC(=O)CN2CCCN(Cc3ccc(C)cc3)S2(=O)=O)c1	i
CCc1c(C)nc2ncnn2c1Sc1ccc(NC(=O)c2cccc(OC)c2)cc1	i
Cc1cccc(-c2nnc(-c3nc(NC4CCS(=O)(=O)C4)c4ccccc4n3)o2)c1 (centres undefined)	i
CCn1cc(CN(Cc2ccnc3ccccc23)CC(C)C)cn1	i
Cc1cccnc1CC(C)N(C)C(=O)c1ccc(-n2cnnn2)cc1 (centres undefined)	i
Cc1cccc(-n2c(CN3CCN(S(=O)(=O)c4ccc5c(c4)CCC5)CC3)nc3cccnc32)c1	i
O=C(NCc1ccccn1)c1nc[nH]c1C(=O)NCc1ccccn1	+
COc1ccc(OC)c(S(=O)(=O)NCCn2c(-c3ccc(C)cc3)nc3cccnc32)c1	i
Cc1ccccc1Nc1oc2c(c1-c1cccc(F)c1)c(=O)n(C)c(=O)n2C	i
Cc1cccc(-c2nc(C(N)=O)c3c(n2)n(-c2ccc(C)c(C)c2)c(=O)n3Cc2ccccc2)c1	i
CC#CCN(Cc1ccco1)C(=O)C(C)N(c1ccccc1)S(C)(=O)=O (centres undefined)	i
Cc1ccc(C2=CC(c3ccccc3Cl)n3nc(NC(=O)c4cccc(Cl)c4)nc3N2)cc1 (centres undefined)	+
Cc1ccc(CN2CCCN(CC(=O)Nc3ccc(C)c(C)c3)S2(=O)=O)cc1	i
COc1ccc(NC(=O)CN2C(=O)C3CCCCN3c3ccc(C(=O)N(C)C)cc32)cc1 (centres undefined)	i
COc1cc(NC(=O)CSc2cc(Oc3cc(C)cc(C)c3)ncn2)cc(OC)c1	+
CCn1c(-c2cc(C3CC3)[nH]n2)n[nH]c1=O	+
O=C1CC(=O)Nc2cc(S(=O)(=O)Nc3ccc4c(c3)OCO4)ccc2N1	i
Cc1cc(C)c(NC(=O)CN2CCN(Cc3ccc(F)cc3)S2(=O)=O)c(C)c1	+
Cc1ccc(CN2CCCN(Cc3c(C)cc(C)cc3C)S2(=O)=O)cc1	i
Cc1cc(C)n2nc(CN(c3ccc(F)cc3)S(=O)(=O)c3ccccc3)nc2n1	i
SMILES	FECH block
CCCC(=O)Nc1ccc(Sc2c(CC)c(C)nc3ncnn23)cc1	i
O=C1CN(C(=O)CN2c3ccc(Br)cc3-c3ccccc3S2(=O)=O)c2ccccc2N1	i
CSc1nc(NCC2CCCO2)c(C#N)c(-c2ccc(Cl)cc2)n1 (centres undefined)	i
C=CCn1cc(CN(C)C(C)CC(=O)NC)c(C)n1 (centres undefined)	i
O=C(NCc1cc(=O)[nH]cn1)c1cccc2ccnn12	i
CC(C)CN(CC(C)C)c1ncc(NS(=O)(=O)c2ccccc2)cc1C(=O)O	i
CCOc1ccc(Nc2nc(N3CCCC3)nc3c2cnn3-c2ccccc2)cc1	i
CC(C)(C)c1ccc(-c2nc3nc(CNc4ccc(Br)cc4)cc(=O)n3[nH]2)cc1	i
Cc1ccc(CN2CCCN(CC(=O)Nc3ccc(C)c(F)c3)S2(=O)=O)cc1	i
COC(=O)c1cc2n(n1)CCN(c1ccnc(SC)n1)C2	i
CCc1c(C)nc2ncnn2c1Sc1ccccc1NC(=O)c1cccc(F)c1	i
O=C1CC(=O)Nc2cc(S(=O)(=O)N3CCN(c4ccccn4)CC3)ccc2N1	i
COc1cccc(-c2cc(N3CCN(C(=O)Nc4cccc(Cl)c4)CC3)ncn2)c1	i
Cc1cccc(Cn2c(CNS(=O)(=O)c3ccc([N+](=O)[O-])cc3)nc3cccnc32)c1	i
CCc1c(C)nc2ncnn2c1Sc1ccc(NC(=O)Nc2ccc(OC)c(OC)c2)cc1	i
O=C(CN1CCCN(Cc2ccccc2)S1(=O)=O)NCc1ccc(Cl)cc1	i
CCCc1nc(C(=O)N2CC[C@@H](c3sccc3C)[C@H](O)C2)cs1	i
O=C1C[C@H]2CC[C@@H](CN1)N2C(=O)Cc1ccccn1	i
CC(=O)c1ccc(NC(=O)Cn2c(C(=O)OC(C)C)cc3ccsc32)cc1	+
CCn1c(C2CCCN(S(=O)(=O)N3CCCC3)C2)n[nH]c1=O (centres undefined)	i
CC(C)OCCCNc1nc(Nc2ccc3c(c2)OCO3)c2cnn(-c3ccccc3)c2n1	i
CCCc1cc(C(=O)N2C[C@@H](N)C[C@H]2C(=O)NC(C)C)ccn1	i
Cc1ccc(-c2nc3cccnc3n2CCNS(=O)(=O)c2ccc(Cl)cc2)cc1	i
CCN1CCN(C(=O)CN2c3ccc(C(C)C)cc3-c3ccccc3S2(=O)=O)CC1	+
Cc1ccsc1CN(Cc1c(CO)cnc(C)c1O)C1CC1	i
SMILES	FECH block
Cc1cccc(C(=O)N(C)CCn2cc(C(=O)N3CCSCC3)nn2)n1	i
CC(C)NC(=O)C(=O)NCc1n[nH]c(=O)c2ccccc12	i
CCCc1cc(=O)n2[nH]c(CNc3ccc(Br)cc3)nc2n1	+
COc1ccccc1-c1cccc(C(=O)NCC2CC(=O)N(C(C)C)C2)c1 (centres undefined)	i
O=C(CN1c2ccc(Br)cc2-c2ccccc2S1(=O)=O)Nc1ccc(F)cc1F	i
CCC(C(=O)Nc1ccc(Nc2nc(C)cc(N(C)C)n2)cc1)c1ccccc1 (centres undefined)	+
Cc1cc(C)n2nc(CN(C(=O)c3ccccc3)c3cccc(Cl)c3)nc2n1	+
CCOc1ccnc(N2CCN(CC(=O)NC(C)C)CC2)n1	i
CCc1cc(Sc2ccc(NC(=O)c3c(OC)cccc3OC)cc2)n2ncnc2n1	i
Cc1ccc(-c2nc3cccnc3n2CCNS(=O)(=O)c2c(C)cc(C)cc2C)cc1	i
Cc1ccc(N2C(=O)N(CC(=O)NC3CCCCC3)c3ccccc3S2(=O)=O)c(C)c1	i
O=C(CN1CCN(Cc2ccccc2Cl)S1(=O)=O)Nc1ccc(F)cc1F	i
O=C(Nc1nc2n(n1)C(c1c(F)cccc1Cl)C=C(c1ccccc1)N2)c1ccco1 (centres undefined)	i
O=C(CN1CCN(Cc2ccc(Cl)cc2)S1(=O)=O)Nc1cccc(Cl)c1	i
O=C(Nc1cccc(N2CCCS2(=O)=O)c1)c1ccc(C(F)(F)F)cc1	i
O=C(CN1N=C(c2ccccc2)c2ccccc2S1(=O)=O)Nc1cccc(Cl)c1	+
NS(=O)(=O)c1ccc(NC(=O)c2cc(-c3ccccc3)on2)cc1	i
CCc1ccc2c(c1)-c1ccccc1S(=O)(=O)N2CC(=O)N1CCN(C)CC1	+
Cc1cc(C)c(NC(=O)CN2CCCN(Cc3ccccc3)S2(=O)=O)c(C)c1	i
CCN1C(SCC(=O)Nc2ccc3c(c2)OCCO3)=NS(=O)(=O)c2ccccc21	i
Cc1cccc(N(Cc2nc3nc(C)cc(C)n3n2)C(=O)C(C)(C)C)c1	i
Cc1cccc(CN2CCCN(CC(=O)Nc3c(C)cc(C)cc3C)S2(=O)=O)c1	+
Cc1cccc(NC(=O)N2CCC(n3cnc4cccnc43)CC2)c1	i
O=S(=O)(c1cccc(Cl)c1)N1CCC(n2c(C(F)(F)F)nc3cccnc32)CC1	i
O=c1cc(CNc2cccc(C(F)(F)F)c2)nc2nc(NCc3ccc(F)cc3)[nH]n12	i
CC(c1ccon1)N(C)C(=O)CCNC(=O)c1ccccc1F (centres undefined)	i
Cc1[nH]cnc1CN(C)Cc1nc(CC(C)C)no1	i
O=C(NCC1CCCCO1)c1cc(COc2c(F)cccc2F)on1 (centres undefined)	i
O=c1[nH]ncc(N2CCCC2)c1-c1ccc2c(c1)OCO2	i
Cc1cccc(CN2CCN(CC(=O)Nc3ccc(C)cc3C)S2(=O)=O)c1	i

Assay outcomes (PubChem BioAssay)
